DT40 TDP1 no CPT – qHTS for Inhibitors of human tyrosyl-DNA phosphodiesterase 1 (TDP1): qHTS in cells in absence of CPT | DT40 Tdp1-/- hTDP1 cells, no CPT, ATP luminescence, 48 h | hit rate 15% among 420,000 | Potency, µM (top dose mostly 46.2 µM), without a hit: at the highest dose activity change, negative = growth inhibition, hits mostly inhibitors | AID 686978, 2013; further: on the % scale 0 is the no-effect control and ±100 the full control effect; nearly all actives have a fitted effect of over 55% in size
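Compound effects on proliferation are scored in DT40 Tdp1-/-;hTDP1 cells in the absence of CPT. ATP levels (CellTiter-Glo luminescence) are recorded after a ≥48 hr, 37 °C incubation.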
HepG2 viability – counter-screen for TGF-b inhibitors: cytotoxicity in HepG2 cells; Potency, µM (doses to about 46.1 µM), for the others: top-dose activity change, negative = cytotoxicity, hits mostly cytotoxic; hit rate 0.76% among 410,000; HepG2 CAGA-GFP viability, ATP luminescence, 18 h
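HepG2 CAGA-GFP cells (1000/well, DMEM with 1% FBS) received compound, then TGF-beta at 500 pg/mL final, and were incubated 18 hours at 37 degrees C. Viability was read by CellTiter-Glo luminescence. Media-only wells were set as complete cell-killing and DMSO as no toxicity.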
HT1080 IDH1KD tx – toxicity to HT-1080 IDH1 knockdown cells (counter line). HT-1080 IDH1 knockdown viability, ATP luminescence, 48 h. Potency, µM (doses to about 46.1 µM), for inactives: top-dose activity, negative = toxicity, usual class: cytotoxic. hit rate 2% among 360,000;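 further: 0% = DMSO wells and -100% = cell-free medium wells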
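HT-1080-IDH1KD cells (IDH1 knocked down), 750/well in RPMI with 5% FBS, treated with compound 48 h at 37 degrees C. Viability by CellTiter-Glo luminescence, normalised to DMSO and no-cell wells; concentration-response curves classed.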
TDP1 cell CPT – DT40-hTDP1 cell growth loss with CPT | chicken DT40 Tdp1-/-;hTDP1 cells + 20 nM CPT, ATP luminescence, 48 h | Potency, µM (titrated, usually from 46.2 µM), for the others: at the top dose activity change, negative = growth inhibition, usual class: inhibitors | hit rate 12% among 420,000; further: on the % scale 0 is the no-effect control and ±100 the full control effect; nearly all actives have a fitted effect of over 55% in size
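Cell growth measured by CellTiter-Glo luminescence after a minimum 48 h, 37 C compound exposure with 20 nM CPT in Tdp1-knockout DT40 cells stably expressing hTDP1, seeded 400/well; qHTS titration format.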
HT1080NT lethal – kills 2HG-producing HT-1080-NT fibrosarcoma cells. HT-1080-NT fibrosarcoma viability, CellTiter-Glo ATP luminescence, 48 h. Potency, µM (top dose mostly 46.1 µM), without a hit: top-dose activity, negative = less viability, most hits filed as cytotoxic. hit rate 1.6% among 360,000. AID 686970;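 further: NT is the 2HG producing partner of a matched IDH1 knockdown line; 0% = DMSO-treated cells and -100% = media-only wells without cells; nearly all actives have a fitted effect of over 55% in size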
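Read-out is CellTiter-Glo luminescence after 10 minutes at room temperature, following 48 hours' compound treatment of HT-1080-NT cells (750 cells/well, RPMI, 5% FBS, 37 degrees C).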
TGFb SMAD3 inh – inhibitors of TGF-b signaling | HepG2 CAGA-GFP TGF-b/SMAD3 reporter, GFP fluorescence, 18 h; TGF-beta stimulated, 500 pg/mL final | Potency, µM (highest dose often 46.1 µM), without a hit: at the highest dose activity, negative = inhibition, actives largely listed as inhibitors | hit rate 1.2% among 410,000 | AID 588855; further: on the % scale 0 is the no-effect control and ±100 the full control effect; nearly all actives have a fitted effect of over 65% in size
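Read-out: total well GFP (ex488/em500-530) summed from mean per-cell fluorescence. Cells: HEPG2 CAGA-GFP, 1% FBS DMEM, 18 h at 37 degrees C with 500 pg/mL final TGF-beta. Unstimulated wells served as the full-inhibition control; stimulated DMSO wells = 0%.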
Starred values were filed as active, the others as inactive. An excerpt weighted towards active compounds, which were near 17% of everything screened. The call rests on the fitted dose curve; in most records, active means well fitted curve in the direction sought with a large enough effect; inconclusive means small, poorly fitted or top-dose-only effect, or another doubt; inactive means no such curve, though single readings can be large; an effect the other way counts as inactive or inconclusive. Potency means the concentration at half of the fitted maximal effect.

O=C(Nc1ccccc1Br)N1CCC(CN2CCCC2)CC1 was read as DT40 TDP1 no CPT -19.8%, HepG2 viability 16.2%, TDP1 cell CPT -3.1% and TGFb SMAD3 inh -0.5%.
CCc1ccc(C2C(C(=O)Nc3ccccc3C)=C(C)Nc3nc(SCc4cccc(OC)c4)nn32)cc1 (stereo not drawn) was read as DT40 TDP1 no CPT -18.5%, HepG2 viability 6.2%, TDP1 cell CPT -5.3% and TGFb SMAD3 inh -0.4%.
`O=C(CCc1nc(-c2ccccc2Cl)no1)Nc1cccnc1` gave DT40 TDP1 no CPT inconclusive, HepG2 viability 8.6%, HT1080 IDH1KD tx -2.7%, TDP1 cell CPT 20.6µM*, HT1080NT lethal 0.4% and TGFb SMAD3 inh 5.4%.
`Cc1cc(O)c2c(c1O)C(=O)c1c(O)cc(C)c(O)c1C2=O` gave DT40 TDP1 no CPT 1.1% and TDP1 cell CPT -15.7%.
COc1cc(NC(=O)c2cc(-c3ccccc3O)no2)cc(OC)c1OC was read as DT40 TDP1 no CPT 1.64µM*, HepG2 viability -20.3%, TDP1 cell CPT 2.31µM* and TGFb SMAD3 inh -11.0%.
For C=CCN(c1ccccc1OC)S(=O)(=O)c1ccc(Cl)c(C(=O)NCc2ccco2)c1 the results were DT40 TDP1 no CPT 13µM*, HepG2 viability -1.0%, HT1080 IDH1KD tx -0.9%, TDP1 cell CPT 18.4µM*, HT1080NT lethal -1.9% and TGFb SMAD3 inh -23.7%.
For CCOc1ccc(C(=O)OCc2cc(=O)n3nc(C4CCCCC4)sc3n2)cc1 the results were DT40 TDP1 no CPT 16.4µM*, HepG2 viability 0.4%, TDP1 cell CPT inconclusive and TGFb SMAD3 inh -6.6%.
For O=c1cc(CSc2ccccc2)[nH]c2ccccc12 the results were DT40 TDP1 no CPT inconclusive, HepG2 viability -3.2%, HT1080 IDH1KD tx 6.7%, TDP1 cell CPT 25.9µM*, HT1080NT lethal -0.5% and TGFb SMAD3 inh -19.9%.
COc1ccc(/C=C/c2cc(O)cc(O[C@H]3OC(CO)C(O)C(O)C3O)c2)cc1 (stereo partly drawn) was read as DT40 TDP1 no CPT -1.5% and TDP1 cell CPT 0.3%.
`COc1ccc(S(=O)(=O)N(Cc2ccccc2)c2ccccc2C(=O)Nc2ccccc2C(=O)NCc2ccco2)cc1` gave DT40 TDP1 no CPT 5.8µM*, HepG2 viability -11.7%, HT1080 IDH1KD tx 0.6%, TDP1 cell CPT inconclusive, HT1080NT lethal 5.9% and TGFb SMAD3 inh inconclusive.
COc1ccc(-n2c(=O)c3ccc(C(=O)NCc4ccc(C)cc4)cc3n(CC(=O)Nc3cccc(F)c3)c2=O)cc1 was read as DT40 TDP1 no CPT inconclusive, HepG2 viability 11.5%, TDP1 cell CPT 13µM* and TGFb SMAD3 inh 9.0%.
For COc1ccc(-c2nnc(SCC(=O)Nc3cccc(Cl)c3C)nc2-c2ccc(OC)cc2)cc1 the results were DT40 TDP1 no CPT 10.3µM*, HepG2 viability 6.9%, TDP1 cell CPT inconclusive and TGFb SMAD3 inh -13.4%.
For COc1ccc(CCNC(=O)Nc2nc(C(N)COCc3ccccc3)cs2)cc1OC (stereo not drawn) the results were DT40 TDP1 no CPT inconclusive, HepG2 viability -10.3%, HT1080 IDH1KD tx -17.7%, TDP1 cell CPT inconclusive, HT1080NT lethal inconclusive and TGFb SMAD3 inh 12.4%.
Screening CSCCC(NS(=O)(=O)c1ccc(Cl)cc1)C(=O)OCc1c(Cl)cccc1Cl (stereo not drawn) returned DT40 TDP1 no CPT 20.6µM*, HepG2 viability -33.3%, HT1080 IDH1KD tx -8.8%, TDP1 cell CPT inconclusive, HT1080NT lethal -4.6% and TGFb SMAD3 inh inconclusive.
O=C(NN=Cc1ccccc1OC(F)F)c1ccc(NS(=O)(=O)c2cccs2)cc1 was read as DT40 TDP1 no CPT inconclusive, HepG2 viability -16.4%, HT1080 IDH1KD tx inconclusive, TDP1 cell CPT inconclusive, HT1080NT lethal -21.2% and TGFb SMAD3 inh -12.3%.
CC(=O)O[C@@]1(C(C)=O)CCC2C3C=C(C)C4=CC(=O)CCC4(C)C3CCC21C (stereo partly drawn) was read as DT40 TDP1 no CPT -14.5% and TDP1 cell CPT -6.0%.
`O=C1COC(c2ccccc2)=CN1Cc1ccccc1` gave DT40 TDP1 no CPT -11.0%, HepG2 viability -26.7%, HT1080 IDH1KD tx 0.9%, TDP1 cell CPT -17.3%, HT1080NT lethal 1.8% and TGFb SMAD3 inh -6.9%.
Screening CC1(Cc2ccc(F)c(Cl)c2)C(=O)Nc2c(Cl)cccc21 (stereo not drawn) returned DT40 TDP1 no CPT 16.4µM*, HepG2 viability -12.1%, HT1080 IDH1KD tx inconclusive, TDP1 cell CPT inconclusive, HT1080NT lethal -20.5% and TGFb SMAD3 inh -23.2%.
For C[C@H](O)[C@@H]1C(=O)N2CCc3c([nH]c4ccccc34)[C@@H]2C[C@@H]1N(C)S(=O)(=O)c1ccccc1 the results were DT40 TDP1 no CPT 23.1µM*, HepG2 viability -26.7%, HT1080 IDH1KD tx -5.5%, TDP1 cell CPT inconclusive, HT1080NT lethal -2.9% and TGFb SMAD3 inh -13.7%.
`Cc1cc(-c2ccc(C(C)C)c(S(=O)(=O)N3CCN(c4ccccc4)CC3)c2)on1` gave DT40 TDP1 no CPT 2.06µM*, HepG2 viability -3.0%, HT1080 IDH1KD tx 1.84µM*, TDP1 cell CPT 2.59µM*, HT1080NT lethal 1.46µM* and TGFb SMAD3 inh -23.2%.
For CCNC(=O)c1cc2c(=O)n3cccc(C)c3nc2n(CCc2ccccc2)c1=N the results were DT40 TDP1 no CPT 12.6µM*, HepG2 viability -2.0%, HT1080 IDH1KD tx -4.0%, TDP1 cell CPT inconclusive, HT1080NT lethal -5.8% and TGFb SMAD3 inh 15.1%.
Screening Cc1nc2nc(SCC(=O)NC(C)c3ccccc3)nn2c(C)c1Cc1c(F)cccc1Cl (stereo not drawn) returned DT40 TDP1 no CPT 16.4µM*, HepG2 viability -1.4%, TDP1 cell CPT 23.1µM* and TGFb SMAD3 inh 0.0%.
For COc1ccccc1N1CCN(C(=O)c2cc3ccccc3[nH]2)CC1 the results were DT40 TDP1 no CPT inconclusive, HepG2 viability -2.0%, HT1080 IDH1KD tx -12.8%, TDP1 cell CPT inconclusive, HT1080NT lethal 4.2% and TGFb SMAD3 inh -13.2%.

Bioassay records: PubChem BioAssay, National Center for Advancing Translational Sciences (NCATS)
